In PubChem BioAssay (NCI):
Compounds without any hit were thinned out: in the full panel of roughly 79,000, 15% have a hit. Rule as the data show it: active = growth inhibition above about 70%; inactive = the rest.

Columns and labels:
[1] = NCI Yeast Anticancer Drug Screen. Data for the rad50 strain (AID 155);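 also: 0% = growth of vehicle-only cultures of the same strain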; settings: S. cerevisiae rad50 strain growth inhibition; at 50.0 µM; active compounds read high
Method in brief: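 Genetically altered yeast (DNA repair pathway); compound treatment; growth inhibition vs vehicle ctrl.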

[2] = NCI Yeast Anticancer Drug Screen. Data for the mec2-1 strain (AID 157); settings: S. cerevisiae mec2-1 strain, at 50.0 µM, active compounds read high
Method in brief: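 Readout is yeast growth inhibition, normalised to vehicle-treated controls, in the mec2-1 strain exposed to compound.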

[3] = NCI Yeast Anticancer Drug Screen. Data for the sgs1 mgt1 strain (AID 161);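 also: 0% = growth of cultures given vehicle only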; settings: S. cerevisiae sgs1 mgt1 strain, at 50.0 µM, active compounds read high
Method in brief: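 Growth of a repair-deficient yeast mutant was monitored after compound treatment and expressed as inhibition relative to vehicle-treated cultures.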

[4] = NCI Yeast Anticancer Drug Screen. Data for the cln2 rad14 strain (AID 165);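 also: 0% = growth equal to vehicle treated cultures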; settings: S. cerevisiae cln2 rad14 strain, at 50.0 µM, active compounds read high
Method in brief: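 Relative to vehicle controls, growth inhibition of compound-treated cln2 rad14 yeast was recorded.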

[5] = NCI Yeast Anticancer Drug Screen. Data for the bub3 strain (AID 167); settings: S. cerevisiae bub3 mutant strain, at 50.0 µM, active compounds read high
Method in brief: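 Yeast carrying a defined mutation is treated with each compound, and growth is compared with that of vehicle-exposed cells to give inhibition.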

[6] = NCI Yeast Anticancer Drug Screen. Data for the mlh1 rad18 strain (AID 175); settings: S. cerevisiae mlh1 rad18 strain growth inhibition; at 50.0 µM; active compounds read high
Method in brief: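 Test agents were incubated with a yeast strain of defined genotype (DNA damage repair defect). Inhibition of growth was derived by comparison with vehicle-exposed cultures.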

Measured: growth inhibition

O=NNc1ncc(Cl)cc1Cl
inactive: [1] 4.9% | [2] -23.8% | [3] -6.05% | [4] -4.7% | [5] 14.2% | [6] 8.65%

O=[As](O)(O)c1cc(F)ccc1F
inactive: [1] -5.75% | [2] -4.3% | [3] -11.4% | [4] -15.3% | [5] -8% | [6] -8.3%

C/C(=C\COc1ccc2ccc(=O)oc2c1)C1=CC(=O)C(C)(C)O1
inactive: [1] -2.65% | [2] -17.2% | [3] 18.9% | [4] 9.85% | [5] -14.8% | [6] 12.2%

CC1=CC(C(=O)O)P(C)(=O)C1 (stereo not given)
inactive: [1] -0.9% | [2] -18.2% | [3] -12.3% | [4] -11.6% | [5] 0.4% | [6] -10.3%

ClCCn1c(/C=C/c2nc3ccccc3n2CCCl)nc2ccccc21
inactive: [1] 26.1% | [2] 5.8% | [3] 6.1% | [4] -32.1% | [5] -3.65% | [6] 20.6%

ClCCOCOCCCl
inactive: [1] -0.5% | [2] -7.1% | [3] -20.1% | [4] -38% | [5] -6.15% | [6] -7.25%

O=C(O)CCC(=O)O.[Ni]
inactive: [1] -29.1% | [2] -17.1% | [3] -27% | [4] -36.5% | [5] -31.2% | [6] -18.3%

CC(=O)c1ccc(NC(O)C(Cl)(Cl)Cl)cc1 (stereo not given)
inactive: [1] 5.75% | [2] 18.9% | [3] -0.25% | [4] -12.2% | [5] 18.8% | [6] 22.4%

COc1ccc(/C=C\c2cc(OC)c(OC)c(OC)c2)cc1OC(=O)CCC(=O)O
inactive: [1] -13.1% | [2] -12.3% | [3] 8.7% | [4] 24.1% | [5] 14.2% | [6] -27.1%

COc1cc2c(cc1O)CC1CC(=O)CCN1C2 (stereo not given)
inactive: [1] -3.4% | [2] 4.5% | [3] -12.1% | [4] -6.85% | [5] -10.8% | [6] -0.75%

CCOC(=O)C1C(=O)C(CN(CCCl)CCCl)C(=O)C(C(=O)OCC)C1c1cc(OC)c(OC)c(OC)c1 (stereo not given)
inactive: [1] 17.9% | [2] -8.05% | [3] 16.6% | [4] -27.9% | [5] 0% | [6] 30.9%

O=C(O)C(=O)Cc1ccc2c(c1)OCO2
inactive: [1] -3.8% | [2] -19.3% | [3] -28.6% | [4] -32.9% | [5] -20.2% | [6] 0.5%

O=C1CC(=O)N(C2CCC(C3CCCCC3)CC2)C(=O)N1 (stereo not given)
inactive: [1] 14.1% | [2] 4.85% | [3] 27.5% | [4] 1.35% | [5] 22.3% | [6] 5.75%

CNC(=O)c1cn(C2OC(CO)C(O)C2O)c2ncnc(N)c12 (stereo not given)
inactive: [1] -5.95% | [2] 8.3% | [3] 4.7% | [4] -1.25% | [5] -1.05% | [6] 5.65%

C=C(C(=O)OC1CC2CCC(C1)[N+]2(C)[O-])c1ccccc1 (stereo not given)
inactive: [1] 7.4% | [2] -6% | [3] -19.4% | [4] -2.95% | [5] 3.1% | [6] -23.3%

NC(Cc1ccc(N(CCCl)Cc2ccccc2)cc1)C(=O)O (stereo not given)
inactive: [1] 10.1% | [2] -13.2% | [3] 2% | [4] -3.85% | [5] -29.2% | [6] -31.5%

Cc1ccc(C2=CCNCC2)cc1
inactive: [1] -9.45% | [2] -24.3% | [3] -4.3% | [4] 6.75% | [5] -12% | [6] -2.65%

O=c1oc2ccccc2c(O)c1C(c1ccc(O)cc1)c1c(O)c2ccccc2oc1=O
inactive: [1] -1.35% | [2] 3.1% | [3] -6.4% | [4] -2.95% | [5] -3% | [6] -33.9%

COC(=O)C1=C(C)N2[C@H](C(=O)O)CO[C@@]2(C)[C@H](C(=O)OC)[C@H]1c1cccc([N+](=O)[O-])c1
inactive: [1] 26.6% | [2] -8.35% | [3] 21.4% | [4] 4.25% | [5] 25.6% | [6] 22.7%

CCCCCCCCCCC(O)C1CCC(C(O)CCC(O)C2CCC(CCCCCCC[C@H](O)CC3=C[C@@H](C)OC3=O)O2)O1 (stereo not given in full)
inactive: [1] 31.4% | [2] 6.55% | [3] 1.55% | [4] 12.9% | [5] 19.1% | [6] 27.2%
